Results: PubChem BioAssay
Where “and” joins values, the source holds several entries; their conditions need not be identical. Identical values can stand only once. Calls of active or inactive are those of the source.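 The calls were made as follows, unless noted: active = z-score of at least 1.8 in each of two replicates, scored against plate mean and spread of sample wells; inactive = the rest.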

Tests used:
[1] = hESC survival regulators, cell-based (AID 493140; call rule not given here;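 also: cells exposed to compounds for four days before counting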); details: human embryonic stem cell survival screen; stronger effect = higher value
[2] = stimulators of nuclear beta-catenin in C2C12, primary screen, imaging, WNT3A-conditioned medium, mouse C2C12, NPC library (AID 1117326; in the data active = nuclear beta-catenin stimulation mostly above about 4.2%, no sharp cut-off; inactive = mostly below about 10%); details: stronger effect = higher value
[3] = stimulators of insulin release from INS-1E, primary screen, cell-based, 5 mM glucose, NPC library (AID 1117329;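 active = compound raises insulin release from rat beta cells at 5 mM glucose, no numeric limit stated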); details: rat INS-1E insulin secretion, at 10 µM, stronger effect = higher value
[4] = growth inhibition of GSK3B-pretreated HCT116 cells – cell-based, CellTiter-Glo, 0.2 to 20 µM (AID 1117336;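 active = compounds lowering colon cancer cell viability after pretreatment blocking the GSK3B kinase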); details: HCT116 viability after GSK3B inhibitor, at 20 µM, stronger effect = higher value
[5] = inhibition of endothelial tube formation, primary screen, imaging, VEGF stimulated, CD31 staining, tube area, NPC library (AID 1117340;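 active = compound that reduces growth-factor-driven endothelial tube area in a mixed cell culture, no cutoff stated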); details: VEGF-stimulated ADSC/ECFC co-culture, at 10 µM, stronger effect = higher value
[6] = glucagon-like peptide 1 release enhancers, primary assay, NCI-H716 cell line, NPC library (AID 1117341;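 active = compound raises GLP1 secretion from the human gut endocrine cells, with no numeric limit stated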); details: NCI-H716 cells, at 10 µM, stronger effect = higher value
[7] = HCT116 colon cancer cell growth inhibition, primary screen, CellTiter-Glo luminescence, NPC library (AID 1117342;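 active = compounds that lower survival of HCT116 colon cancer cells in the luminescence readout, no numeric limit stated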); details: at 20 µM (top of the series)
[8] = CellTiter-Glo luminescent readout of SW480 viability loss, NPC library primary (AID 1117343;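 active = compounds that lower viability of the colon cancer cells in the luminescence readout, with no numeric limit stated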); details: CellTiter-Glo luminescence; at 20 µM (top of the series)
[9] = decreased DLD-1 cellular survival, CellTiter-Glo luminescent readout, NPC compound collection, primary HTS (AID 1117346;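 active = compounds that lower survival of DLD-1 colon cancer cells in the luminescence readout, no cutoff given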); details: DLD-1 viability, CellTiter-Glo luminescence; at 20 µM (top of the series)
[10] = survival rescue of mitochondrial mutant cells in low glucose, primary screen, MELAS cybrids, Rieske KO mouse fibroblasts, CellTiter-Glo (AID 1508586;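 active = mean z-score across replicates of 1.96 or higher in either the MELAS or the Rieske mutant cell line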;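 also: z relative to plate mean and SD of compound and empty wells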)
[11] = target: NAD(+) hydrolase SARM1 (Homo sapiens) (UniProt Q6SZW1); assay: SARM1 TIR NADase inhibitors, cell lysate, NAD-Glo luminescence (AID 1508614;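 active = compound whose remaining NAD level is above about 45 nM, limit read from the data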;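 also: higher remaining NAD means stronger inhibition of SARM1 NADase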); details: SAM-TIR HEK293T lysate NADase, at 1 µM, stronger effect = higher value
Chain of NAD(+) hydrolase SARM1 (Homo sapiens) (Q6SZW1 whole entry, looked up): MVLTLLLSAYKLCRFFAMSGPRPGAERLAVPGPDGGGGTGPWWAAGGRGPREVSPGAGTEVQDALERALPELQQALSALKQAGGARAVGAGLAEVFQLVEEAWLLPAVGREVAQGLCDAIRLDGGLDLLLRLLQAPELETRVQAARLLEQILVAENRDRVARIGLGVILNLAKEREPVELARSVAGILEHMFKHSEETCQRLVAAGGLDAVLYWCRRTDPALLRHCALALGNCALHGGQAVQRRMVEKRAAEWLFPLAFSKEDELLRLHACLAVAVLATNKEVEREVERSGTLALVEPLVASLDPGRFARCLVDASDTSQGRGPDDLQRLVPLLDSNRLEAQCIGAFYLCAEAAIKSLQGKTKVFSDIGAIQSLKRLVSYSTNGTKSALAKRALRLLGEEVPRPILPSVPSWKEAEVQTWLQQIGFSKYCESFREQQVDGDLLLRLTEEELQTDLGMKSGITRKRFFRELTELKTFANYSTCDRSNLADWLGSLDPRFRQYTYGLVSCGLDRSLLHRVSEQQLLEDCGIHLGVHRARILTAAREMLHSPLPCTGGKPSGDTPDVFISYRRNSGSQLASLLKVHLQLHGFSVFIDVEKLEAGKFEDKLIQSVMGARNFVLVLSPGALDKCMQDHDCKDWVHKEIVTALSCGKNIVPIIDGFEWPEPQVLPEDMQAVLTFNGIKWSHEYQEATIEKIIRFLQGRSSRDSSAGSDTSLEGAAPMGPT

[12] = viability rescue of complex I mutant cybrids, primary screen, cell-based, galactose medium, ATP luminescence (AID 1645843); details: complex I mutant cybrid cells, 72 h, stronger effect = higher value;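 also: positive z means more ATP and so rescue of galactose-driven cybrid death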
[13] = liver-stage malaria parasite growth inhibition, primary screen, cell-based, HepG2, luciferase luminescence, HepG2 viability (AID 624349; in the data active = parasite load remaining mostly below about 12%, no sharp cut-off; inactive = mostly above about 10%;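 also: 100% = mean of DMSO negative control wells on the same plate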); details: P. berghei liver stage in HepG2, luciferase luminescence, concentration not given here; parasite load remaining: stronger effect = lower value; viability: measured here: HepG2 viability without parasites
[14] = sensitizers of A549 cells to miR-34 induction, primary screen, imaging, A549 dox-inducible miR-34, nuclei and caspase counts (AID 1347080;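 active = compounds whose cell count with miR-34 switched on is under 0.7 times the count with it off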); details: A549 miR-34 inducible, Hoechst nuclei count, 48 h
[15] = differential killing of epithelial or mesenchymal cells, primary screen, imaging, PC-3E GFP, TEM4-18 mCherry, co-culture (AID 1345086;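 active = compounds killing one labelled cell type while sparing the other, by normalised counts and ratio limits, not self-fluorescent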;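 as to all read-outs here: cells exposed to compound for 72 h before imaging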;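 as to red/green cell ratio (normalised): normalised mesenchymal count divided by normalised epithelial count so high means epithelial killing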); details: imaging cell counts, at 1 µM; for red/green cell ratio (normalised): actives lie on both sides
[16] = tested on: Aerobactin synthetase IucA (Klebsiella pneumoniae hvKP1); assay: Biochemical IucA enzyme inhibition primary screen of the Spectrum library (AID 1346200; call rule not given here;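 also: 100% = wells without compound and 0% = wells lacking enzyme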); details: malachite green pyrophosphate, A620, at 8 µM, stronger effect = lower value
[17] = target: Mitogen-activated protein kinase 7 (Homo sapiens) (UniProt Q13164); assay: ERK5 transactivation activators in reporter cells, primary screen, cell-based, HTS (AID 1508626;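 active = luciferase signal above three times the same-plate solvent-only control wells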;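 also: luciferase driven by Gal4-ERK5 fusion binding five Gal4 sites before minimal TATA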); details: HeLa Gal4-ERK5 transactivation, 18 h, at 5 µM, stronger effect = higher value
Chain of Mitogen-activated protein kinase 7 (Homo sapiens) (Q13164 whole entry, looked up, the tested form may be a part): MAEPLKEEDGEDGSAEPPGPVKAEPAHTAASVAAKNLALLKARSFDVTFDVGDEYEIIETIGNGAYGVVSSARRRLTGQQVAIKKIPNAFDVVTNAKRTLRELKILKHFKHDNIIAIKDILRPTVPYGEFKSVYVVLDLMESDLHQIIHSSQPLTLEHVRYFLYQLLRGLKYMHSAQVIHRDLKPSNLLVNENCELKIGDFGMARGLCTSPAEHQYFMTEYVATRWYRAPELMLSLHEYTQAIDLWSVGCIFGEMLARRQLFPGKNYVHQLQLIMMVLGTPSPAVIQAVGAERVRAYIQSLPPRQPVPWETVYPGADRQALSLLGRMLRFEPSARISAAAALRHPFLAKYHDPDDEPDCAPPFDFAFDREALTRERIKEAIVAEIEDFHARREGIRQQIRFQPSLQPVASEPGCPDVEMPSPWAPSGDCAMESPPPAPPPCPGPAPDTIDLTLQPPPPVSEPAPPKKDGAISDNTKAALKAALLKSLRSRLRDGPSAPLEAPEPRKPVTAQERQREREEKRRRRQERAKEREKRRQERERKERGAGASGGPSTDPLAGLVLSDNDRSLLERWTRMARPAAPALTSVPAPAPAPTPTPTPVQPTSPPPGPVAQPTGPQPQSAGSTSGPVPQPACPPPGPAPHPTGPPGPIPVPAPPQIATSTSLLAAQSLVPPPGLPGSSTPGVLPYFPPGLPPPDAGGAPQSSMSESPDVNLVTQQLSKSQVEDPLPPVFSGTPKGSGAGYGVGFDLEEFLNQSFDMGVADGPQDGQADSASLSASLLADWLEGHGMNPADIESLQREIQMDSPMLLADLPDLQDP

[18] = tested on: Aerobactin synthetase IucA (Klebsiella pneumoniae, hypervirulent); assay: IucA enzyme inhibition, biochemical, LOPAC library, absorbance readout (AID 1346212; call rule not given here;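 also: 100% = no compound wells and 0% = no enzyme wells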); details: IucA enzyme assay, absorbance (OD) readout; stronger effect = lower value; concentration not given here
[19] = MELAS cybrid survival, CellTiter-Glo 48 h, stronger effect = higher value
[20] = Rieske KO mouse fibroblast survival, CellTiter-Glo 72 h
[21] = stronger effect = lower value, cell number ratio, induced over uninduced
[22] = measured here: relative caspase fold change +Dox/-Dox
[23] = measured here: total cells with miR-34 induction, stronger effect = lower value
[24] = measured here: total cells without miR-34 induction
[25] = measured here: epithelial PC-3E GFP cell survival
[26] = measured here: mesenchymal TEM4-18 mCherry cell survival

C#CCN(C)[C@H](C)Cc1ccccc1
survival [1]: 12.8 (inactive) | nuclear beta-catenin stimulation ([2]; at 10 µM): -2% (inactive) | nuclear beta-catenin stimulation ([2]; stimulation, at 2 µM): 0.7% | insulin secretion stimulation [3]: 1.2% (inactive) | viability decrease [4]: 1.9% (inactive) | tube area decrease [5]: -3.8% (inactive) | GLP1 secretion stimulation [6]: 1.9% (inactive) | inhibition of viability [7]: 6.37% (inactive) | viability decrease (inhibition) [8]: 10.9% (inactive) | viability decrease (inhibition) [9]: 8.8% (inactive) | z-score [10, 19]: -1.17 (inactive) and -0.00892 (inactive) | z-score [10, 20]: -0.0749 and -0.112 | remaining NAD [11]: 10 nM (inactive) | z-score [12]: 1.24 (inactive) and 0.63 (inactive)

O=C(O)C(Cl)Cl
parasite load remaining [13]: 106% (inactive) | viability [13]: 113% | nuclear beta-catenin stimulation ([2]; at 10 µM): 1.9% (inactive) | nuclear beta-catenin stimulation ([2]; stimulation, at 2 µM): 0% | insulin secretion stimulation [3]: -1.6% (inactive) | viability decrease [4]: -4.8% (inactive) | tube area decrease [5]: -7.2% (inactive) | GLP1 secretion stimulation [6]: -2% (inactive) | inhibition of viability [7]: -9.3% (inactive) | viability decrease (inhibition) [8]: 38.4% (inactive) | viability decrease (inhibition) [9]: 8.5% (inactive) | fold change ([14]; stronger effect = lower value): 1.04 (inactive) | fold change [14, 21]: 0.958 (inactive) | fold change [14, 22]: 1.82 and 1.65 | cell count [14, 23]: 10400 and 8960 | cell count [14, 24]: 10100 and 9360 | z-score [12]: 0.605 (inactive) and 0.045 (inactive)

Oc1cc(Cl)ccc1Oc1ccc(Cl)cc1Cl
parasite load remaining [13]: -1.97% (inactive) and 16.2% (inactive) | viability [13]: 75.8% and 88.8% | nuclear beta-catenin stimulation ([2]; at 10 µM): 1.1% (inactive) | nuclear beta-catenin stimulation ([2]; stimulation, at 2 µM): 0.7% | insulin secretion stimulation [3]: 1.4% (inactive) | viability decrease [4]: 48.8% (inactive) | tube area decrease [5]: 104% (active) | GLP1 secretion stimulation [6]: 26.8% (active) | inhibition of viability [7]: 95% (active) | viability decrease (inhibition) [8]: 112% (active) | viability decrease (inhibition) [9]: 51.4% (active) | red/green cell ratio (normalised) [15]: 0.82 (inactive) | normalised cell number [15, 25]: 1.03 | normalised cell number [15, 26]: 0.84 | activity remaining [16]: 106% (inactive) | fold change ([14]; stronger effect = lower value): 1.03 (inactive) and 0.888 (inactive) | fold change [14, 22]: 2.38 and 7.01 | cell count [14, 23]: 7170 and 12100 | cell count [14, 24]: 6950 and 13600 | z-score [10, 19]: -0.777 (inactive) | z-score [10, 20]: -0.145 | remaining NAD [11]: 10 nM (inactive) | luciferase signal [17]: 48 AU (inactive) | z-score [12]: -1.48 (inactive)

COc1ccc(C(=O)N2CCCC2=O)cc1
parasite load remaining [13]: 27.9% (inactive) and 46.2% (inactive) | viability [13]: 90.5% and 108% | nuclear beta-catenin stimulation ([2]; at 10 µM): 0.6% (inactive) | nuclear beta-catenin stimulation ([2]; stimulation, at 2 µM): 1.5% | insulin secretion stimulation [3]: -0.2% (inactive) | viability decrease [4]: -7.2% (inactive) | tube area decrease [5]: -6.9% (inactive) | GLP1 secretion stimulation [6]: -1% (inactive) | inhibition of viability [7]: -1% (inactive) | viability decrease (inhibition) [8]: 8.2% (inactive) | viability decrease (inhibition) [9]: 2.2% (inactive) | red/green cell ratio (normalised) [15]: 1.03 (inactive) | normalised cell number [15, 25]: 1.3 | normalised cell number [15, 26]: 1.35 | activity remaining [16]: 112% (inactive) | remaining activity [18]: 122% (inactive) | z-score [10, 19]: 0.14 (inactive) and 0.301 (inactive) and -1.05 (inactive) | z-score [10, 20]: 1 and 0.247 and -0.762 | remaining NAD [11]: 10 nM (inactive) | luciferase signal [17]: 60 AU (inactive) | z-score [12]: 0.545 (inactive) and 0.9 (inactive) and 0.65 (inactive)

CCCC(C)C1(CC)C(=O)N=C(S)NC1=O (configuration not stated)
parasite load remaining [13]: 29.3% (inactive) | viability [13]: 123% | nuclear beta-catenin stimulation ([2]; at 10 µM): 0.1% (inactive) | nuclear beta-catenin stimulation ([2]; stimulation, at 2 µM): -0.3% | insulin secretion stimulation [3]: -0.2% (inactive) | viability decrease [4]: -5.2% (inactive) | tube area decrease [5]: -13.6% (inactive) | GLP1 secretion stimulation [6]: 0.9% (inactive) | inhibition of viability [7]: -4.4% (inactive) | viability decrease (inhibition) [8]: 95.4% (active) | viability decrease (inhibition) [9]: 3.85% (inactive) | red/green cell ratio (normalised) [15]: 1.19 (inactive) | normalised cell number [15, 25]: 1.01 | normalised cell number [15, 26]: 1.21 | activity remaining [16]: 91.6% (inactive) | fold change ([14]; stronger effect = lower value): 0.92 (inactive) | fold change [14, 22]: 4.02 | cell count [14, 23]: 10900 | cell count [14, 24]: 11900 | remaining NAD [11]: 10 nM (inactive) | luciferase signal [17]: 60 AU (inactive)

CCOC(=O)c1cncn1C(C)c1ccccc1 (configuration not stated)
survival [1]: 6.08 (inactive) | parasite load remaining [13]: 51% (inactive) and 69.2% (inactive) | viability [13]: 95.5% and 111% | nuclear beta-catenin stimulation ([2]; at 10 µM): 1.8% (inactive) | nuclear beta-catenin stimulation ([2]; stimulation, at 2 µM): 3.6% | insulin secretion stimulation [3]: -0.5% (inactive) | viability decrease [4]: -7.2% (inactive) | tube area decrease [5]: 11% (inactive) | GLP1 secretion stimulation [6]: -1.9% (inactive) | inhibition of viability [7]: -15.8% (inactive) | viability decrease (inhibition) [8]: 22.4% (inactive) | viability decrease (inhibition) [9]: -22.4% (inactive) | z-score [10, 19]: -0.441 (inactive) | z-score [10, 20]: 0.585 | z-score [12]: 0.035 (inactive) and 0.295 (inactive)

CC(C)c1cccc(C(C)C)c1O
survival [1]: 5.17 (inactive) | nuclear beta-catenin stimulation ([2]; at 10 µM): 1.6% (inactive) | nuclear beta-catenin stimulation ([2]; stimulation, at 2 µM): 2.2% | insulin secretion stimulation [3]: 0.6% (inactive) | viability decrease [4]: 83.9% (active) | tube area decrease [5]: 31% (inactive) | GLP1 secretion stimulation [6]: -1.8% (inactive) | inhibition of viability [7]: 88.2% (active) | viability decrease (inhibition) [8]: 102% (active) | viability decrease (inhibition) [9]: 100% (active) | red/green cell ratio (normalised) [15]: 1.01 (inactive) | normalised cell number [15, 25]: 1.17 | normalised cell number [15, 26]: 1.17 | activity remaining [16]: 114% (inactive) | remaining activity [18]: 108% (inactive) | z-score [10, 19]: 0.836 (inactive) and -0.252 (inactive) | z-score [10, 20]: -0.371 and -1.34 | remaining NAD [11]: 10 nM (inactive) | luciferase signal [17]: 40 AU (inactive) | z-score [12]: 0.08 (inactive) and -0.35 (inactive) and 0.505 (inactive)

COc1cccc([C@@]2(O)CCCC[C@@H]2CN(C)C)c1
nuclear beta-catenin stimulation ([2]; at 10 µM): 4.3% (inactive) | nuclear beta-catenin stimulation ([2]; stimulation, at 2 µM): 1.4% | insulin secretion stimulation [3]: 9.4% (inactive) | viability decrease [4]: 34.1% (inactive) | tube area decrease [5]: -7.2% (inactive) | GLP1 secretion stimulation [6]: 4.9% (inactive) | inhibition of viability [7]: 30.7% (inactive) | viability decrease (inhibition) [8]: 75.1% (active) | viability decrease (inhibition) [9]: 20.8% (inactive) | fold change ([14]; stronger effect = lower value): 0.937 (inactive) | fold change [14, 22]: 0.969 | cell count [14, 23]: 10100 | cell count [14, 24]: 10700 | z-score [10, 19]: 0.879 (inactive) and 0.255 (inactive) | z-score [10, 20]: 0.166 and -0.539 | remaining NAD [11]: 10 nM (inactive) | luciferase signal [17]: 40 AU (inactive) | z-score [12]: 0.845 (inactive)

COc1cc(N)c(Cl)cc1C(=O)NC1CN2CCC1CC2 (configuration not stated)
parasite load remaining [13]: 103% (inactive) | viability [13]: 107% | nuclear beta-catenin stimulation ([2]; at 10 µM): -1.2% (inactive) | nuclear beta-catenin stimulation ([2]; stimulation, at 2 µM): 0% | insulin secretion stimulation [3]: 3% (inactive) | viability decrease [4]: 0.8% (inactive) | tube area decrease [5]: -1.2% (inactive) | GLP1 secretion stimulation [6]: 6.7% (inactive) | inhibition of viability [7]: 15.8% (inactive) | viability decrease (inhibition) [8]: -5.8% (inactive) | viability decrease (inhibition) [9]: 1.7% (inactive) | fold change ([14]; stronger effect = lower value): 0.946 (inactive) | fold change [14, 21]: 0.971 (inactive) | fold change [14, 22]: 1.7 and 0.526 | cell count [14, 23]: 9370 and 10300 | cell count [14, 24]: 9910 and 10600 | z-score [12]: 0.86 (inactive) and -0.355 (inactive)
